Assay results: PubChem BioAssay AID651789 (National Center for Advancing Translational Sciences (NCATS), 2012)
Results filed as inconclusive are left out. The source made the active and inactive calls. Calls follow the shape of the dose curve; as a rule, active = well fitted inhibition curve with a large enough effect; inconclusive = small, poorly fitted or top-dose-only effect; inactive = no such curve, though single readings can be large or run the other way.

Assay: Acumen qHTS Assay for Inhibitors of the mTORC1 Signaling Pathway in WT MEF Cells: Hit Validation; also: nearly all actives have a fitted effect of over 60% in size;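 as to activity change, negative = inhibition: percent of cells above a cutoff set by 7.5 nM rapamycin treated wells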
Settings: Acumen imaging; series mostly up to 37.3 µM; activity change, negative = inhibition: at the top concentration
Excerpt: The mammalian target of rapamycin (mTOR) is an intracellular serine/threonine kinase Aberrant regulation of mTOR signaling plays a causative role in a number of human diseases, including cancer, benign tumors such as lymphangioleiomyomatosis (LAM) and Tuberous Sclerosis Complex (TSC), and metabolic diseases such as diabetes and obesity. This project aims to identify inhibitors of ribosomal protein S6 (rpS6) phosphorylation. The phosphorylation of rpS6 is a key event downstream of mTOR activation. The assay uses a phospho-specific antibody of phospho-rpS6 to detect inhibitors of mTOR activation. Mutations in the Tsc1 and Tsc2 genes are the underlying genetic lesions responsible for TSC, causing constitutive activation of the mTORC1 pathway and leading to profound effects on cell metabolism. Aberrant metabolism in cancer has recently received significant attention as a target to develop therapeutic agents in the treatment of cancer.1 As Tsc2-/- cells have lost the ability to respond to energy and growth factor deprivation, these cells are unable to properly down regulate cellular biosynthetic processes in response to metabolic stress, and are thus extremely sensitive to glucose deprivation-induced death.2 A central goal of this project is to explore the unique cell survival and metabolic properties of cells with Tsc1 or Tsc2 by screening for compounds that selectively target the Tsc2-/- MEFs by screening both Tsc2-/- and WT MEF cell lines. We hope to better understand these aspects of TSC physiology in order to exploit them for therapeutic benefit.
NIH Molecular Libraries Probe Production Centers Network [MLPCN]
NIH Chemical Genomics Center [NCGC]
Assay Submitter (PI): Blenis, John; Harvard University
For quantitative high throughput analysis of mTORC1 signaling, we developed a cell-based assay for immuno-fluorescence based detection of rpS6 phosphorylation on the Acumen Explorer that will be used a platform for the primary small molecule screen. Mouse embryonic fibroblasts (MEFs) are cultured in 1536-well plates using DMEM + 10% FBS. Twenty-four hrs after plating, test compounds (solubilized in DMSO) are delivered and incubated with the cells for 24 hrs at 37 degree Celsius. Following the incubation, media with compound is aspirated and the cells are fixed in 4% paraformaldehyde (PFA) containing PBS + 0.2% TX-100. Next, PFA is aspirated, cells are washed two times with PBS plus 0.2% TX-100 and the cells are blocked for 1 hr at room temperature (blocking buffer: LiCOR Blocking Buffer plus 0.2% TX-100). This is followed by aspiration and staining with Alexa-488 conjugated-phospho-rpS6 Ser235/236 antibody for 2 hours at room temperature (Cell Signaling Technology # 4803, 1:50 dilution in blocking buffer). Cells are washed two times with PBS plus 0.2% TX-100, and stained with 10 uM propidium iodide (PI) for 20-25 minutes for cell number measurement (1:500 dilution of Hoescht staining is also added for IN Cell imaging). The plates are scanned on the Acumen Explorer laser scanning instrument (TTP Labtech) using the 488nm laser for simultaneous excitation of the Alexa-488 and PI. […] Fluorescence emission from the PI stain is selected using a 575-640 nm band pass filter. The normalized phospho-S6 staining is calculated as the ratio of the integrated Alexa 488 intensity divided by the integrated PI intensity for the single concentration rapamycin control (7.5 nM) and DMSO columns. […] Inhibition of the pathway is defined based on the normalized phospho-S6 intensity in rapamycin treated cells. Active cells are defined as those with a normalized phospho-S6 staining above this threshold, and each treatment is reported as the % positive cells in the well, where thresholds are defined by selecting wells with the highest and lowest signal and differentiating between the % non-active and % active populations. In addition to the pathway specific phospho-S6 endpoint, the number of PI stained cells from the Acumen is recorded as a measure of cell viability. […]
Potency is read from the fitted curve at half-maximal effect.

Row | SMILES | activity change, negative = inhibition | Potency
1 | COc1cccc(-c2nc(SCC(=O)NCC3CCCO3)c(-c3ccc(F)cc3)[nH]2)c1 (stereo not given) | 12.2% (inactive) | 
2 | Cn1nnnc1SCCCNCc1cccc(OCc2ccc(Cl)cc2)c1 | 88% (inactive) | 
3 | CCN(CC)CCn1c(=N)n(CC(O)COc2ccccc2C)c2ccccc21 (stereo not given) |  | 11.7 µM (active)
4 | CCCSc1oc(-c2ccco2)nc1S(=O)(=O)c1ccc(Br)cc1 | 4.58% (inactive) | 
5 | CN(C)c1ccc(NC(=O)Cn2cc(S(=O)(=O)Cc3ccccc3Cl)c3ccccc32)cc1 |  | 13.1 µM (active)
6 | Cc1ccccc1CS(=O)(=O)c1ncc(Cl)c(C(=O)Nc2nnc(C(C)C)s2)n1 |  | 11.7 µM (active)
7 | CCN(CC)CCCNc1sc(S(=O)(=O)c2ccccc2)nc1S(=O)(=O)c1ccc(Cl)cc1 |  | 16.5 µM (active)
8 | CCC(C)Sc1oc(-c2ccco2)nc1S(=O)(=O)c1ccc(C)cc1 (stereo not given) | -0.763% (inactive) | 
9 | COc1cc(C(=O)N(CCCN(C)C)c2nc3c(OC)cccc3s2)cc(OC)c1OC | -2.29% (inactive) | 
10 | Cc1cccc(CSc2cn(CC(=O)N3CCCCCC3)c3ccccc23)c1 | 60.5% (inactive) | 
11 | CCOc1ccc(CC(=O)NC2CC(=O)N(c3ccc4c(c3)OCCO4)C2)cc1 (stereo not given) | 38.6% (inactive) | 
12 | Cc1ccc(-c2nnc(Nc3ccc(O)cc3)c3ccccc23)cc1S(=O)(=O)N1CCCCC1 | -7.1% (inactive) | 
13 | COc1ccc(-c2nc(S(=O)(=O)c3ccc(Cl)cc3)c(N3CCCCCC3)o2)cc1 | -10.6% (inactive) | 
14 | CCc1nn(CC(=O)NCc2ccccc2)c(=O)c2cccn12 | 10.7% (inactive) | 
15 | CCc1ccc(NC(=O)CSc2nccn2C2CCCC2)cc1 | 17.4% (inactive) | 
16 | CCOc1ccccc1NC(=O)CSc1cc(=O)n(CC)c2ccccc12 | 4.58% (inactive) | 
17 | CCn1c2ccccc2c2cc(CN3CCN(Cc4ccc(Cl)cc4)CC3)ccc21 | 18.5% (inactive) | 
18 | COc1ccc(-c2[nH]nc3nc(-c4cc(OC)c(OC)c(OC)c4)cc(C(=O)O)c23)cc1 | 23.3% (inactive) | 
19 | COc1cccc(C(=O)Nc2ccc(-c3cc(C(F)(F)F)nn3-c3ccccc3)cc2)c1 | -20.9% (inactive) | 
20 | Cc1ccc(-c2nc3sccn3c2Nc2ccc(C)c(C)c2)cc1 | -18.1% (inactive) | 

Row | SMILES | activity change, negative = inhibition | Potency
21 | Cc1ccc(NC(=O)CSc2ncc3c(n2)-c2ccccc2N(C)S3(=O)=O)c(Cl)c1 | -9.36% (inactive) | 
22 | Cc1ccc(CS(=O)(=O)c2ncc(Cl)c(C(=O)Nc3nnc(C(C)C)s3)n2)cc1 |  | 11.7 µM (active)
23 | Cc1ccc(NC(=O)CSc2ccc(-c3ccccn3)nn2)cc1F | -2.29% (inactive) | 
24 | O=S(=O)(c1cccc2cnccc12)N1CCCNCC1 | -22.7% (inactive) | 
25 | COc1cccc(-n2c(-c3ccc(C)cc3)cc3c2CC(C)(C)CC3=O)c1 | -25.8% (inactive) | 
26 | Cc1ccc(S(=O)(=O)Nc2ccc3c(c2)c(C(=O)OC(C)C)c(C)n3S(=O)(=O)c2ccc(C)cc2)cc1 | 0.763% (inactive) | 
27 | CCOc1cc(CNCCSc2nnnn2C)cc(Cl)c1OCc1ccc(Cl)cc1 | 6.82% (inactive) | 
28 | Cc1ccc(NC(=O)c2ccc(CN3CCN(C)CC3)cc2)cc1Nc1nccc(-c2cccnc2)n1 | -8.06% (inactive) | 
29 | CC1C(=O)Nc2ccc(S(=O)(=O)Nc3ccccc3Br)cc2NC1=O (stereo not given) | 32.8% (inactive) | 
30 | O=C(NCCSc1c(-c2ccc(F)cc2)[nH]c2ccccc12)c1ccc(S(=O)(=O)N2CCOCC2)cc1 | 3.45% (inactive) | 
31 | CN1CCN(C2(CNC(=O)c3ccc(C(C)(C)C)cc3)CCCCC2)CC1 | 10.1% (inactive) | 
32 | Cc1c(C(=O)OCc2ccccc2)[nH]c2c1C(=O)CC(c1ccc(Cl)cc1)C2 (stereo not given) |  | 13.1 µM (active)
33 | Cc1cccc(N(CC(=O)NCCSc2ccc(Cl)cc2)S(=O)(=O)c2ccccc2)c1C | 14.5% (inactive) | 
34 | CC1CCN(S(=O)(=O)c2ccc(C(=O)Nc3sc4c(c3C(N)=O)CC(C)(C)NC4(C)C)cc2)CC1 |  | 3.29 µM (active)
35 | FC(F)(F)c1cccc(Nc2c3c(nc4ccc(Cl)cc24)CCC3)c1 |  | 16.5 µM (active)
36 | COc1ccc(N2CC(c3nc(-c4cc(OC)c(OC)c(OC)c4)no3)CC2=O)cc1Cl (stereo not given) | -13% (inactive) | 
37 | COc1ccc(CCN(C)CCCC(C#N)(c2ccc(OC)c(OC)c2)C(C)C)cc1OC (stereo not given) | 2.34% (inactive) | 
38 | Cc1cccc(Oc2coc3cc(OCC(=O)NC4CCCCC4)ccc3c2=O)c1 | 2.69% (inactive) | 
39 | COc1cc(OC)c(NS(=O)(=O)c2ccc3c(c2)CCCN3C(C)=O)cc1Cl | 1.71% (inactive) | 
40 | CCCCS(=O)(=O)c1nc(-c2ccc(Br)cc2)cc(-c2ccccc2)c1C#N |  | 5.21 µM (active)
